Test results as given in PubChem BioAssay (NCI).
About 83,000 compounds went through this panel and 20% of them were active in at least one assay; those are over-represented in the sample as a whole.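 The endpoint reported here, percent growth, reads 100 for growth as untreated, 0 for no net growth and -100 for all cells dead.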 Values without a mark were called inactive. Active and inactive are the calls of the source. How the source made its calls: active means growth percent below 10; inactive means the rest.

Each compound was assayed on NCI/ADR-RES ovarian (assay: NCI-60 one-dose screen, 48 h (100 = growth as untreated, 0 = no growth, -100 = all killed)). Conditions: 10 µM unless noted.

Question: Which growth does the source give for `COC(=O)C1=CCC(n2cnc3c(N)ncnc32)O1` (centres undefined) here?
Answer: Its growth is 95.4%.

Question: How did the growth turn out when `CCN(Cc1cccc(S(=O)(=O)[O-])c1)c1ccc(C(=C2C=CC(=[N+](CC)Cc3cccc(S(=O)(=O)O)c3)C=C2)c2ccccc2S(=O)(=O)O)cc1` was run?
Answer: Its growth is 102%.

Question: For `CC(NC(=O)Oc1cccc2ccccc12)c1ccccc1` (centres undefined), which growth is on record?
Answer: The growth was 97.6%.

Question: Which growth does the source give for `OC(c1cc(-c2cccc(Cl)c2)nc2ccccc12)C1CCCCN1` (centres undefined) here?
Answer: The growth was -29.4% (active).

Question: `O=C(Nc1ccccc1OC(=O)c1ccccc1)c1ccccc1` was tested. Which growth did it give?
Answer: Its growth is 87.8%.

Question: How did the growth turn out when `Cc1ccccc1NC(=O)NC(CC(N)=O)c1ccc2c(c1)nc(-c1cccc(Oc3ccc(C(C)(C)C)cc3)c1)n2CCCN1CCCCC1C` (centres undefined) was run?
Answer: Its growth is 94.3%.

Question: `O=C(C(=O)c1cc(Br)ccc1O)c1cc(Br)ccc1O` was tested. Which growth did it give?
Answer: Its growth is 32.8%.

Question: For `Fc1ccccc1C1c2ccccc2-c2nccn21` (centres undefined), which growth is on record?
Answer: Its growth is 93.5%.

Question: With `COc1cc(/C=C\C(C)=N\Nc2ccccc2)ccc1O` as the compound, how does the growth read?
Answer: The growth was 77.4%.

Question: Which growth does the source give for `COc1cc(/C=N/NC(=O)c2ccc(C(F)(F)F)nc2Nc2ccc(Cl)cc2C)ccc1O` here?
Answer: The growth was 30.3%.

Question: `O=Cc1ccccc1C(=O)O` was tested. Which growth did it give?
Answer: Its growth is 104%.

Question: Which growth does the source give for `COc1cc(NC(=O)NCc2ccco2)ccc1-c1ccc(NC(=O)NCc2ccco2)cc1OC` here?
Answer: The growth was 91.2%.

Question: How did the growth turn out when `COc1cccc(/C=N/Nc2nc3ccccc3s2)c1OC` was run?
Answer: The growth was 91.7%.

Question: Which growth does the source give for `O=C(N/N=C/c1ccc(Cl)cc1Cl)c1ccccc1Nc1cccc(C(F)(F)F)c1` here?
Answer: The growth was 73.4%.

Question: How did the growth turn out when `COc1ccc(NS(=O)(=O)N2CCCCC2)cc1` was run?
Answer: The growth was 116%.

Question: How did the growth turn out when `O=c1c2ccccc2c2nccn2c2cc(Cl)ccc12` was run?
Answer: Its growth is 57.5%.

Question: For `COc1ccc(-c2ccc(O)c(C(=O)/C=C/c3cc(OC)c(OC)c(OC)c3)c2)cc1`, which growth is on record?
Answer: The growth was 69.9%.

Question: How did the growth turn out when `Cn1cnc([N+](=O)[O-])c1Sc1nc(N)nc2nc[nH]c12` was run?
Answer: The growth was 32.4%.

Question: `Cc1cc(=O)oc2cc(OCCn3c(C)nn(-c4ccc(Cl)cc4)c3=O)ccc12` was tested. Which growth did it give?
Answer: Its growth is 24.7%.

Question: With `O=C1C=CC(=O)N1c1ccccn1` as the compound, how does the growth read?
Answer: Its growth is 106%.

Question: Which growth does the source give for `CCN(CC)c1ccc(N=C2C=CC(=O)C=C2NC(C)=O)cc1` here?
Answer: Its growth is 105%.

Question: Which growth does the source give for `CC1CN(C2CCCCC2)C(=O)NC1=O` (centres undefined) here?
Answer: The growth was 119%.

Question: How did the growth turn out when `COc1ccc2cc(C3=CC(=O)CCC3)ccc2c1` was run?
Answer: Its growth is 95.6%.

Question: `COc1ccc(Cl)cc1Nc1nc(C(F)(F)F)ccc1C(=O)N/N=C/c1c(Cl)cccc1Cl` was tested. Which growth did it give?
Answer: The growth was 49.9%.
